Assay results published in PubChem BioAssay AID924 (National Center for Advancing Translational Sciences (NCATS), 2007).
Screen size: about 130,000 compounds; about 1,200 (0.92%) were called active. Entries that show only a call come without a potency. Another 3% or so got no clear call; they are omitted. This is one part of a sample in which actives are shown more often than they occur. Values without a mark were called inactive. The call rests on the fitted dose curve; in most records, active means well fitted cell-killing curve with a large enough effect; inconclusive means small, poorly fitted or top-dose-only effect; inactive means no such curve, though single readings can be large or run the other way.

test: qHTS Screen for Compounds that Selectively Target Cancer Cells with p53 Mutations: Cytotoxicity of p53ts Cells at the Permissive Temperature; details: H1299-p53A138V at 32C, ATP luminescence viability, 24 h; series mostly up to 46.1 µM; further: nearly all actives have a fitted effect of over 55% in size
Method in brief: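 ATP-content luminescence (ATPlite) read-out after 24 h compound exposure at 32C in H1299-p53A138V cells (600/well). Tested up to 46 uM. Normalized to DMSO (0%) and 100 uM tamoxifen (100% killing); Hill-fit AC50.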
Potency means the concentration at half of the fitted maximal effect.

SMILES | Potency | activity change, negative = cytotoxicity
O=C(Cn1c(=O)nc(-c2ccccc2)c2cc(Cl)ccc21)NCc1ccc(Cl)cc1 | 10 µM (active) | 
c1ccc(-c2noc(-c3cccs3)n2)nc1 | 12.6 µM (active) | 
CCSc1ncc(Cl)c(C(=O)Nc2cc(C)ccc2C)n1 | inactive | 
COc1ccc(C2=NC3(CCCCC3)N(CC(=O)Nc3ccc(C(C)C)cc3)C2=O)cc1 | inactive | 
COc1cc(NC(=O)CCn2nc(C)cc2C)cc(OC)c1OC | inactive | 
COc1ccc(N(C)C(=O)C2CCN(S(=O)(=O)c3cc(Br)cc4c3N(C(C)=O)CC4)CC2)cc1 | inactive | 
CC(=O)c1cccc(NC(=O)c2nc(-c3ccccc3)n(-c3cccc(C)c3)n2)c1 | inactive | 
COc1ccc2cc(-c3nc(Cl)c4c5c(sc4n3)CC(C)CC5)c(=O)oc2c1 (centres undefined) | inactive | 
CCn1c(C)c(C)c2cc(C(=O)N3CCN(c4cccc(C)c4C)CC3)ccc21 | inactive | 
COc1cc(NC(=O)c2noc3c2CSc2ccccc2-3)cc(OC)c1OC | inactive | 
Cc1cc(Cl)ccc1NC(=O)Cc1ccc(NC(=O)N2CCCCc3ccccc32)cc1 | inactive | 
CCOC(=O)c1cc(-c2ccccc2)n(CCC(=O)Nc2ccccc2CC)c1C | inactive | 
O=C(NC1CCCCC1)c1ccc(Cn2c(SCc3ccccc3)nc3cccnc32)cc1 | inactive | 
Cc1cc(=O)c2cc(C(=O)Nc3cccc(C)c3C)ccc2[nH]1 | inactive | 
CCOC(=O)c1cc2c(=O)n3ccccc3nc2n(CC2CCCO2)c1=NC(=O)c1ccccc1Br (centres undefined) | inactive | 
COc1ccccc1CNC(=O)Cn1nc(C)c2nn(-c3ccc(Cl)cc3)c(C)c2c1=O | inactive | 
CCOc1ccc(N(Cc2ccccc2)C(=O)c2nc(S(C)(=O)=O)ncc2Cl)cc1 | 12.6 µM (active) | 
COC(=O)c1sc(NC(=O)c2csc3c2CCCC3)nc1C | inactive | 
Cc1nn2c3ccccc3nc2n(C)c1=O | inactive | 
c1csc(-c2nc(-c3ccncc3)no2)c1 | inactive | 
Cc1cc(C)c2c(n1)nn1c(N3CCOCC3)cc(C)nc21 | inactive | 
CCC(CC)c1nn2cc(-c3ccccc3)nc2s1 | 5.01 µM (active) | 

SMILES | Potency | activity change, negative = cytotoxicity
Cc1c(NC(=O)C(C)(C)C)cccc1-c1nc2ccccc2s1 | 12.6 µM (active) | 
C/C(=C\C(=O)c1ccccc1)Nc1cccc(O)c1 | 10 µM (active) | 
Cc1ccc2oc(C(=O)Nc3ccc(S(=O)(=O)N4CCCCCC4)cc3)cc(=O)c2c1 | inactive | 
CC(=O)c1cccc(Nc2ccc3cc(S(=O)(=O)N4CCC(C)CC4)ccc3n2)c1 | inactive | 
CC1CCCN(c2nc3c(S(=O)(=O)c4ccc(C(C)C)cc4)nnn3c3ccsc23)C1 (centres undefined) | inactive | 
O=c1oc2cc(O)ccc2cc1-c1ccc(F)cc1 | inactive | 
O=C(Cn1c(=O)sc2ccccc21)Nc1nc2c(s1)CCCC2 | inactive | 
CC(C)c1ccc(NC(=O)CN(C)S(=O)(=O)c2ccc3c(c2)c(=O)n(C)c(=O)n3C)cc1 | inactive | 
CN(c1nc2ccccc2n2c(-c3ccco3)nnc12)S(=O)(=O)c1ccccc1 | inactive | 
CCOc1ccc2oc(=O)cc(CN3CCN(C(=O)c4ccc(F)cc4)CC3)c2c1 | inactive | 
CCOc1ccc(C(=O)Nc2ccc3nc4c(c(Nc5ccccc5OC)c3c2)CCCC4)cc1 | inactive | 
O=C(NCCc1ccc(Cl)cc1)c1ccc2nc(CCc3ccccc3)oc2c1 | inactive | 
CC(C)c1nc(-c2ccccn2)no1 | inactive | 
Cc1ccc2nc(CC(=O)c3ccc4ccccc4c3)c(=O)[nH]c2c1 |  | 3.51% [at 9.22 µM]
CCOC(=O)c1nnn(CC(=O)NC(=O)Nc2ccccc2F)c1C(=O)OCC | inactive | 
CCOc1ccc(C(=O)c2cn(Cc3ccccc3OC)c3ccc(F)cc3c2=O)cc1 | inactive | 
Cc1nc2ccccc2n1C(=O)N1CCOCC1 | inactive | 
CCOc1ccccc1NC(=O)CSc1ncc(S(=O)(=O)c2ccc(C(C)(C)C)cc2)c(=O)[nH]1 | inactive | 
COc1cccc(NC(=O)CSC2=Nc3ccccc3C3=NC(CC(=O)NC4CCCCC4)C(=O)N23)c1 (centres undefined) | inactive | 
Cn1c(=NC(=O)c2cnccn2)sc2ccccc21 | 15.8 µM (active) | 
COc1c2c(cc3occ(-c4ccc5c(c4)OCO5)c(=O)c13)OC(C)(C)C=C2 | 10 µM (active) | 
COc1ccc(C(=O)Nc2nncs2)c(OC)c1 | inactive | 
